Sampled rows, rich in hits. Any-hit rate of the full collection: about 6.8%.
C diff growth – inhibitors of Clostridium difficile growth. Clostridium difficile clinical isolate growth, OD600, 24 h; active compounds read low. growth activity, negative = inhibition, % at 16 µg/mL (by protocol). 86,000 compounds, 0.25% hits. AID 1259249;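 active = mean growth activity at or below -80% and every replicate also at or below -80%; inconclusive = mean at or below -80% but some replicate above -80%; inactive = mean growth activity above -80%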
Pf Dd2 inh – blocks growth of Plasmodium falciparum Dd2 parasites | P. falciparum Dd2 growth, SYBR Green, 72 h; active compounds read low | 94,000 compounds, 2.3% hits | activity change, % at 10 µM; in the data active = activity change below about -80%; inconclusive = no clear call, values can overlap the other calls
T cruzi growth-1 – blocks T. cruzi growth in NIH3T3 culture. T. cruzi beta-gal in NIH3T3, GalScreen luminescence, 90 h. inhibition, % at 8.34 µM. 77,000 compounds, 5.9% hits. AID 624255;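 active = mean inhibition above about 93%, with at least 55% of replicates each passing it, limit read from the data, passing the limit was not always enough; inconclusive = only one of those two conditions holds; inactive = neither condition holds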
T cruzi growth-2 – blocks T. cruzi growth in NIH3T3 host cells; 5,600 compounds, 72% hits; inhibition, % at 8.35 µM; shares compounds with T cruzi growth-1; T. cruzi beta-gal in NIH3T3, GalScreen luminescence, 90 h;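 active = mean replicate inhibition above about 95% and at least 55% of replicates individually reaching it, limit read from the data; inconclusive = only one of the two criteria is met; inactive = neither criterion is met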
T cruzi growth-3 – inhibitors of T. cruzi proliferation. inhibition, % at 2.09 µM. 5,600 compounds, 21% hits. shares compounds with T cruzi growth-1. T. cruzi beta-gal in NIH3T3, GalScreen luminescence, 90 h;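 active = mean inhibition above about 95%, with at least 55% of replicates also reaching it, limit read from the data; inconclusive = meets just one of the two conditions; inactive = meets neither condition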
NIH3T3 tox – NIH/3T3 (mouse) viability loss | NIH/3T3 viability, CellTiter-Glo ATP luminescence, 90 h | shares compounds with T cruzi growth-1 | cytotoxicity (signal decrease), % at 8.35 µM | 5,600 compounds, 14% hits;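 active = mean signal decrease across replicates above about 35% based on untreated-well scatter, with enough replicates individually passing, limit read from the data; inconclusive = no rule stated though some were filed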
NIH3T3 tox 2 – kills mouse NIH/3T3 fibroblasts. inhibition, % at 24.9 µM. shares compounds with T cruzi growth-1. 5,600 compounds, 56% hits. NIH/3T3 viability, CellTiter-Glo ATP luminescence, 90 h;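 active = mean loss of cell viability signal at or above a set limit, and enough replicates individually reaching it; inconclusive = meets only the mean limit or only the replicate share; inactive = meets neither condition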
Large screens that a line does not name were inactive (follow-up assays come after a bar, where shown).

C[C@H]1CN([C@@H](C)CO)C(=O)Cc2cc(NC(=O)Cc3ccccc3)ccc2O[C@H]1CN(C)C(=O)Nc1ccc2c(c1)OCO2	none
O=C(C1CCCC1)N1CC[C@@H]2[C@@H](CO)Nc3ccc(-c4cccc(F)c4)cc3[C@@H]21	none (no result: T cruzi growth-1)
COc1cccc(S(=O)(=O)N[C@H]2CC[C@H](CC(=O)NCc3ccc(Cl)cc3)O[C@H]2CO)c1	none
Cc1ccc(-c2ccc([C@H]3[C@@H](CO)N4CCCCN(C(=O)Nc5cccc(F)c5)C[C@H]34)cc2)cc1	C diff growth -96.3, T cruzi growth-1 106.5 | T cruzi growth-2 109.5 | T cruzi growth-3 115.2 | NIH3T3 tox 118.6 | NIH3T3 tox 2 104.8
C[C@@H]1CCCCO[C@@H](CN(C)S(=O)(=O)c2ccccc2)[C@H](C)CN([C@@H](C)CO)C(=O)c2cc(NC(=O)Nc3ccc(F)cc3)ccc2O1	T cruzi growth-1 103.9 | T cruzi growth-2 106.8 | T cruzi growth-3 inactive | NIH3T3 tox inactive | NIH3T3 tox 2 inactive
COc1ccc2c3c([nH]c2c1)[C@H](CO)N(C)CC31CN(C(=O)c2cccnc2)C1	none (no result: T cruzi growth-1)
Cc1ccc(S(=O)(=O)Nc2ccc3c(c2)C(=O)N([C@H](C)CO)C[C@@H](C)[C@H](CN(C)C(=O)Nc2ccc(F)cc2)OCCCC[C@@H](C)O3)cc1	Pf Dd2 inh -85.3, T cruzi growth-1 98.4 (no result: C diff growth) | T cruzi growth-2 97.3 | T cruzi growth-3 inactive | NIH3T3 tox inactive | NIH3T3 tox 2 25.4
C[C@H](CO)N1C[C@H](C)[C@@H](CN(C)C(=O)Nc2ccc3c(c2)OCO3)Oc2cc(C#Cc3ccncc3)ccc2S1(=O)=O	none
O=C(C[C@H]1CC[C@@H](NC(=O)C2CCOCC2)[C@H](CO)O1)NCc1ccncc1	none (no result: T cruzi growth-1)
CCCNC(=O)N1[C@H](CO)[C@@H](c2ccc(C3=CCCCC3)cc2)[C@@H]1C#N	T cruzi growth-1 105 | T cruzi growth-2 inactive | T cruzi growth-3 inactive | NIH3T3 tox inactive | NIH3T3 tox 2 inactive
COc1ccc(CN(C)C[C@H]2OCCCC[C@H](C)Oc3ccc(NC(=O)Nc4ccc5c(c4)OCO5)cc3C(=O)N([C@@H](C)CO)C[C@@H]2C)cc1	T cruzi growth-1 105.5 (no result: C diff growth) | T cruzi growth-2 101.0 | T cruzi growth-3 inactive | NIH3T3 tox inactive | NIH3T3 tox 2 104.4
COCC(=O)N1[C@H](CO)[C@@H](c2ccc(C3=CCCCC3)cc2)[C@@H]1C#N	T cruzi growth-1 inconclusive | T cruzi growth-2 108 | T cruzi growth-3 inactive | NIH3T3 tox inactive | NIH3T3 tox 2 inactive
O=C(C[C@@H]1CC[C@@H]2[C@H](COC[C@@H](O)CN2Cc2cccc(C(F)(F)F)c2)O1)NCc1ccccc1	none (no result: C diff growth)
C[C@@H]1CCCCO[C@@H](CN(C)C)[C@H](C)CN([C@@H](C)CO)C(=O)c2cc(NC(=O)c3ccncc3)ccc2O1	T cruzi growth-1 99.9 | T cruzi growth-2 inactive | T cruzi growth-3 inactive | NIH3T3 tox inactive | NIH3T3 tox 2 inactive
C[C@H]1CN([C@@H](C)CO)C(=O)c2cc(C#CC3CC3)cnc2O[C@H]1CN(C)C(=O)c1ccncc1	none (no result: C diff growth)
C[C@@H]1CN([C@@H](C)CO)C(=O)c2cc(NC(=O)c3ccccc3)ccc2O[C@@H](C)CCCCO[C@@H]1CN(C)Cc1ccccc1	none
C[C@H](CO)N1C[C@H](C)[C@H](CN(C)Cc2ccncc2)OCCCC[C@H](C)Oc2ccc(NC(=O)Nc3cccc4ccccc34)cc2C1=O	none
CCCNC(=O)C[C@@H]1C[C@H]2c3cc(NS(=O)(=O)c4ccc(F)cc4)ccc3O[C@H]2[C@H](CO)O1	none
C[C@@H]1CN([C@@H](C)CO)C(=O)c2cc(NC(=O)CCCCCC(=O)Nc3ccccc3N)ccc2O[C@@H]1CN(C)C(=O)Nc1ccc2c(c1)OCO2	none (no result: T cruzi growth-1)
O=C(Nc1ccccc1)N1CCCCN2[C@H](C1)[C@H](c1ccc(C#Cc3cccnc3)cc1)[C@@H]2CO	T cruzi growth-1 110 | T cruzi growth-2 inactive | T cruzi growth-3 inactive | NIH3T3 tox inactive | NIH3T3 tox 2 inactive
CC(C)NC(=O)Nc1ccc2c(c1)C(=O)N([C@H](C)CO)C[C@H](C)[C@@H](CN(C)S(=O)(=O)c1ccc(F)cc1)OCCCC[C@@H](C)O2	none (no result: Pf Dd2 inh)
COc1cccc(CN2CCCCN3[C@H](C2)[C@@H](c2ccc(-c4cccnc4)cc2)[C@@H]3CO)c1	none

Screening results as filed in PubChem.
